Inconclusive results are not listed. Entries that show only a call come without a potency. Active and inactive are the calls of the source. The call rests on the fitted dose curve; in most records, active means well fitted activation curve with a large enough effect; inconclusive means small, poorly fitted or top-dose-only effect; inactive means no such curve, though single readings can be large or run the other way.

Chain of Cellular tumor antigen p53 (Homo sapiens) (P04637 whole entry, looked up): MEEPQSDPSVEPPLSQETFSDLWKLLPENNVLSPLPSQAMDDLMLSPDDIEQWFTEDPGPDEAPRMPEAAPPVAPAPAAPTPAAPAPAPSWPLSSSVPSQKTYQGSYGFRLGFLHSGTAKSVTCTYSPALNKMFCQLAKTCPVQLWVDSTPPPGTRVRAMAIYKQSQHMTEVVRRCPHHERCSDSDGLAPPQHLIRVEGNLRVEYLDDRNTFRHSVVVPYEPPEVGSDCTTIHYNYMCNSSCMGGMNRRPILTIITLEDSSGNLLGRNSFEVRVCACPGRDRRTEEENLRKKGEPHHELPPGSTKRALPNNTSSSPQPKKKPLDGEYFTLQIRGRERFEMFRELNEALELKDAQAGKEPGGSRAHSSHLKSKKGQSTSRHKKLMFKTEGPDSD

For the assay, the target named is Cellular tumor antigen p53 (Homo sapiens) (UniProt P04637). Nature of the assay: Confirmatory qHTS for small molecule compounds that upregulate eGFP-tagged delta133p53alpha (in C-terminal) cells. The note with it: delta133p53alpha-eGFP (C-terminal) reporter cells, GFP fluorescence upregulation; series mostly up to 57.5 µM. Put shortly:
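NCI-H358 cells with C-terminal eGFP-tagged delta133p53alpha, pre-induced 24 h with 100 ng/ml doxycycline, then exposed to titrated compounds 24 h at 37C in doxycycline-free medium. After fixation and Hoechst staining, GFP and nuclear fluorescence read by laser scanning cytometry.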
(qHTS replaces the single test concentration by a dilution series.)
For `COc1ccc(/C=C2\COc3ccc(C)cc3C2=O)cc1O`, the Potency is 43.2 µM (active).

Consider `Cn1cnc2c(NCc3ccccc3)nc(NCCO)nc21`, for which the Potency result was “inactive”. For `CC(C)(C)[C@]1(O)CCN2C[C@H]3c4ccccc4CCc4cccc(c43)[C@@H]2C1`, the Potency result is “inactive”.

As for `N=c1ccn2c(n1)O[C@H]1[C@H](O)[C@@H](CO)O[C@H]12`, the Potency entry was “inactive”.

Regarding `C=CCNc1ncnc2ccc(Br)cc12`, the Potency entry was “inactive”. The value for `Cc1cc(O)c2c(c1)C(=O)c1cc(O)cc(O)c1C2=O` was 21.7 µM (active); that for `COC(=O)Nc1nc2ccc(C(=O)c3cccs3)cc2[nH]1` was “inactive”; that for `CC12C(=O)OC(=O)C1(C)C1CCC2O1` (stereo unspecified) was 4.85 µM (active).

For `CC(=O)N[C@@H](CS)C(=O)O`, the Potency result is “inactive”.

In the case of `CNC(=O)[C@H]1O[C@@H](n2cnc3c(NCc4cccc(I)c4)ncnc32)[C@H](O)[C@@H]1O`, the Potency entry is “inactive”. The value for `NS(=O)(=O)c1ccc(-n2nc(C(F)(F)F)cc2-c2ccc(Cl)cc2)cc1` was “inactive”.

On to `O=C(N[C@@H](Cc1ccccc1)C(=O)CCl)OCc1ccccc1`, for which the Potency was 3.85 µM (active). The value for `C#C[C@]1(O)CC[C@H]2[C@@H]3CCC4=Cc5oncc5CC4(C)[C@H]3CCC21C` (stereo partly specified) was “inactive”; that for `O=C(c1cc(O)c(O)c([N+](=O)[O-])c1)c1ccccc1F` was “inactive”. As for `CSc1ccccc1N1CCN(CCCCCC(=O)NC2CCCc3ccccc32)CC1` (stereo unspecified), the entry is “inactive”; as for `CC(=O)SC1CC2=CC(=O)CC[C@]2(C)C2CC[C@@]3(C)C(CC[C@@]34CCC(=O)O4)C12` (stereo partly specified), “inactive”; as for `Cn1cc(C2=C(c3ccc(Cl)cc3Cl)C(=O)NC2=O)c2ccccc21`, 0.968 µM (active). The value for `CCCCS(=N)(=O)CCC(N)C(=O)O` (stereo unspecified) was “inactive”.

Consider `COc1cc2c(cc1OC)-c1cc(=Nc3c(C)cc(C)cc3C)n(C)c(=O)n1CC2`, for which the Potency result was “inactive”.

For the compound `O=C(O)c1cc2cc(F)ccc2[nH]1`, the Potency result was “inactive”.

With `CCN1CCCC1CNC(=O)c1cc(S(=O)(=O)CC)c(N)cc1OC` (stereo unspecified), the Potency result was “inactive”.

These data come from PubChem BioAssay AID2060323 (National Center for Advancing Translational Sciences (NCATS), 2025).
